PHOSPHO1 block: PHOSPHO1 (human) inhibition; 290,000 tested, 1.1% active; inhibition, % at 13.3 µM; recombinant PHOSPHO1, absorbance phosphatase assay; Q8TCT1; in the data active = inhibition above about 60%
eIF4H inh: inhibitors of RNA binding by human eIF4H; eIF4H fluorescence polarization binding assay; inhibition, % at 35 µM; 290,000 tested, 0.94% active; AID 2012;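 note: calls also rest on retests at 20 µM and on dose response follow-up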
PABP FP inh: PABP-poly(A) binding inhibition. PABP-poly(A) RNA binding, fluorescence polarization. calls only at 35 µM. 290,000 tested, 1% active. AID 2014;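 note: calls also rest on retests at 20 µM and on dose response follow-up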
APOBEC3G inh: blocks human APOBEC3G single-stranded DNA deamination | inhibition, % at 20 µM | 330,000 tested, 0.28% active | Q9HC16 | recombinant A3G, ssDNA deamination FAM/TAMRA fluorescence;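 active = inhibition of at least 40% at 20 µM, with no more than 30% in the related APOBEC3A deaminase screen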;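 note: plate controls were DMSO wells with A3G for no effect and wells lacking A3G enzyme for full effect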
A3A deaminase: human APOBEC3A DNA deaminase inhibition; inhibition, % at 20 µM; recombinant A3A, FAM/TAMRA ssDNA deamination fluorescence; 330,000 tested, 0.41% active; P31941;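 active = at least 40% inhibition at 20 µM here, with at most 30% in a related deaminase screen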;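 note: plate controls were A3A with DMSO for no effect and wells lacking A3A enzyme for full effect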
MLLE-PAM2 inh: inhibitors of microRNA-mediated deadenylation, human PABP1 MLLE binding; P11940; GST-MLLE / FITC-PAM2 fluorescence polarization; inhibition, % at 20 µM; 360,000 tested, 0.36% active; AID 588489; in the data active = inhibition above about 35%, passing the limit was not always enough;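 note: plate controls were DMSO wells with GST-MLLE for no effect and wells lacking GST-MLLE protein for full effect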
An asterisk follows results filed as active; i = inactive; ? = inconclusive; . = not tested or not shown; + = active, no number. Sampled rows, rich in hits. Any-hit rate of the full collection: about 2.6%. Unless noted, the rule behind the calls is not given here.

SMILES	PHOSPHO1 block	eIF4H inh	PABP FP inh	APOBEC3G inh	A3A deaminase	MLLE-PAM2 inh
O=C(NNc1ccccc1)c1ccccc1	.	.	.	.	.	5.5
Nc1c(S(=O)(=O)O)cc(NC(=O)c2ccccc2)c2c1C(=O)c1ccccc1C2=O	29.2	?	+	-0.9	8.4	17.2
CNc1nc(-c2ccccc2)cc(C(F)(F)F)c1C#N	12.2	96.0*	+	2.6	3.8	8.4
Oc1cccc(C=Nc2cccc3ccccc23)c1O	29.0	64.7*	+	19.5	-0.4	35.2
Cc1ccc(S(=O)(=O)N2CCCC(C(=O)NCc3ccccc3F)C2)cc1 (stereo unspecified)	41.6	4.3	i	-11.6	-5.3	14.4
NC(=O)c1ccc(NC(=O)Cc2ccc(S(=O)(=O)N3CCCCC3)cc2)cc1	.	.	.	-1.3	0.6	-9.1
CC(C)N(C)c1ncnc2c1ncn2[C@H]1CN(Cc2ccc(Cl)cc2)C[C@@H](CO)O1	.	.	.	.	.	3.7
Cc1onc(-c2ccccc2Cl)c1C(=O)OCC(=O)N1CCCCC1	.	.	.	-5.6	-2.3	6.3
O=C1CC(N2CCN(c3ccccn3)CC2)C(=O)N1CC(c1ccccc1)c1ccccc1 (stereo unspecified)	-20.8	-4.1	i	4.2	-3.6	0.8
S=C1NCCNC(=S)NCCOCCOCCOCCN1	-25.8	-1.3	i	-3.8	-7.0	-90.0
Cc1cc(C(=O)N(C)Cc2ccc(Br)cc2)no1	85.4*	-6.3	i	0.9	3.0	-32.1
CCOC(=O)c1csc(COc2ccc(OC)cc2)n1	12.3	3.7	i	-1.1	2.0	3.5
CC(c1nc2ccccc2c(=O)[nH]1)N(C)c1ccc2ccccc2c1 (stereo unspecified)	-4.6	17.1	i	-5.7	-2.9	42.5*
C/C=C(\C)C(=O)Nc1cccc(C2=NOC3(C2)C[C@@H](C(N)=O)N(C(=O)/C(C)=C/C)C3)c1 (stereo partly specified)	39.7	-8.0	i	-10.7	-3.4	7.2
Oc1c(Cl)cc(Cl)cc1C=Nc1ccc2c(c1)OCCO2	-1.4	16.2*	+	-0.9	-0.2	-45.9
Cc1[nH]n(C(N)=S)c(=O)c1N=Nc1ccc(S(=O)(=O)N2CCCCCC2)cc1	16.2	-3.7	i	-3.9	-0.8	39.9*
COCCN1CN(S(=O)(=O)c2ccccc2)c2nc3ccccc3nc21	10.5	-14.0	i	-3.8	-1.3	37.4*
Cc1c2ccccc2nc2ccccc12	.	.	.	-5.4	7.9	4.5
O=C(CC1Sc2ncnn2C1=O)Nc1ccccc1 (stereo unspecified)	93.6*	3.9	i	27.1	-2.9	36.4
CCOC(=O)C(C)Sc1nnc(Cc2cc(=O)[nH]c(=O)[nH]2)n1-c1ccc(Cl)cc1 (stereo unspecified)	4.1	1.5	i	-6.5	0.6	44.6*
Oc1cc(-c2ccccc2)c2ccccc2c1	3.2	4.2	i	-2.3	-2.1	3.9
O=C1c2ccccc2C(=O)C12OC2c1cccc2ccccc12 (stereo unspecified)	66.3*	-3.1	i	5.2	0.1	27.3
C=CCN=C1CC(C)(C)CC(=O)/C1=C(\O)CCCN1C(=O)c2ccccc2C1=O	28.5	13.3	i	-1.3	6.2	0.0
COc1ccc(-n2c(COc3ccc(C)cc3)nnc2SCC(N)=O)cc1	95.0*	-3.0	i	-6.5	-1.9	-130.0
Cc1ccc(Nc2nc(/N=C/NO)n[nH]2)cc1C	64.7*	0.1	i	-1.6	0.3	-0.2
SMILES	PHOSPHO1 block	eIF4H inh	PABP FP inh	APOBEC3G inh	A3A deaminase	MLLE-PAM2 inh
O=c1nc2n(c3ccccc13)Cc1ccccc1-2	6.2	4.2	i	.	.	.
CCN(CC)C(=O)COC(=O)c1cc(-c2ccco2)nc2ccccc12	-17.5	82.0*	+	.	.	18.8
Cc1ccc(/C=C2\SC(=S)N(CC(=O)Nc3cccnc3)C2=O)cc1	-24.8	4.7	i	-1.3	1.2	1.6
CC(C)(C)c1ccc(C(=O)CC(Sc2ccc(Cl)cc2)C(=O)O)cc1 (stereo unspecified)	33.9	-11.8	i	-0.1	-1.8	46.2*
CC(/C=N/NC(=O)c1ccccn1)=C\c1ccco1	-5.3	20.6	i	.	.	6.8
Cc1cc(=O)oc2c(CN3CCCCC3)c(O)c(Cl)cc12	-10.7	-0.7	i	0.0	-0.4	-0.2
